PubChem BioAssay (NCI)
About 83,000 compounds went through this panel and 20% of them were active in at least one assay; those are over-represented in the sample as a whole.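 Single-dose data. Exposure time 48 hours. Values below 10 considered active.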 Calls of active or inactive are those of the source.

How the values were obtained:
Test in all cases: NCI-60 one-dose screen, 48 h (100 = growth as untreated, 0 = no growth, -100 = all killed)
SK-MEL-2 melanoma = details: 10 µM unless noted
EKVX NSCLC = details: 10 µM unless noted
SN12C renal = details: 10 µM unless noted
UO-31 renal = details: 10 µM unless noted
TK-10 renal = details: 10 µM unless noted
ACHN renal = details: 10 µM unless noted
CAKI-1 renal = details: 10 µM
CCRF-CEM leukemia = details: 10 µM unless noted
MOLT-4 leukemia = details: 10 µM unless noted
SR leukemia = details: 10 µM unless noted
RPMI-8226 leukemia = details: 10 µM unless noted
OVCAR-8 ovarian = details: 10 µM unless noted
OVCAR-5 ovarian = details: 10 µM unless noted
OVCAR-4 ovarian = details: 10 µM unless noted
SK-OV-3 ovarian = details: 10 µM unless noted
IGROV1 ovarian = details: 10 µM unless noted
OVCAR-3 ovarian = details: 10 µM unless noted
HS 578T breast = details: 10 µM unless noted
NCI/ADR-RES ovarian = details: 10 µM unless noted

Measured: growth

COc1ccc(-c2cc(-c3ccc(Cl)cc3)nc3nc(N)nn23)cc1
inactive: SK-MEL-2 melanoma 103% | EKVX NSCLC 99.3% | SN12C renal 97.6% | UO-31 renal 81% | TK-10 renal 93.2% | ACHN renal 96.3% | CAKI-1 renal 83.7% | CCRF-CEM leukemia 95% | MOLT-4 leukemia 89% | SR leukemia 93.6% | RPMI-8226 leukemia 108% | OVCAR-8 ovarian 99.1% | OVCAR-5 ovarian 101% | OVCAR-4 ovarian 102% | SK-OV-3 ovarian 119% | IGROV1 ovarian 98.2% | OVCAR-3 ovarian 110% | HS 578T breast 109% | NCI/ADR-RES ovarian 102%

CCOc1ccc2nc(NC(=O)Nc3ccccc3C)sc2c1
inactive: SK-MEL-2 melanoma 48.5% | EKVX NSCLC 72% | SN12C renal 58.7% | UO-31 renal 66.3% | TK-10 renal 64.5% | ACHN renal 67% | CAKI-1 renal 60.9% | CCRF-CEM leukemia 47.7% | MOLT-4 leukemia 34.5% | SR leukemia 24.3% | OVCAR-8 ovarian 74.7% | OVCAR-5 ovarian 80.2% | OVCAR-4 ovarian 80.2% | SK-OV-3 ovarian 82.3% | IGROV1 ovarian 49.5% | OVCAR-3 ovarian 20.7% | HS 578T breast 50.5% | NCI/ADR-RES ovarian 22.8%

CCOC(=O)/C=c1\sc2n(c1=O)C1C(NN=2)N(CC)C(=O)N1CC (stereo not drawn)
inactive: SK-MEL-2 melanoma 76.7% | EKVX NSCLC 81.9% | SN12C renal 71.9% | UO-31 renal 56.2% | TK-10 renal 81.3% | ACHN renal 44.5% | CAKI-1 renal 51.3% | CCRF-CEM leukemia 53.4% | RPMI-8226 leukemia 64.6% | OVCAR-8 ovarian 84.2% | OVCAR-5 ovarian 84.8% | OVCAR-4 ovarian 91.2% | SK-OV-3 ovarian 89.2% | IGROV1 ovarian 59.6% | HS 578T breast 61.5% | NCI/ADR-RES ovarian 53.1%

CCOC(=O)C1=C(C)N=C2Sc3ccccc3N2C1c1ccccc1 (stereo not drawn)
inactive: SK-MEL-2 melanoma 89.7% | EKVX NSCLC 67.6% | SN12C renal 93.4% | UO-31 renal 64.7% | TK-10 renal 110% | ACHN renal 88% | CAKI-1 renal 65.6% | CCRF-CEM leukemia 86.2% | MOLT-4 leukemia 87.2% | RPMI-8226 leukemia 73.4% | OVCAR-8 ovarian 96.6% | OVCAR-5 ovarian 102% | OVCAR-4 ovarian 91.9% | IGROV1 ovarian 77.3% | HS 578T breast 93.5% | NCI/ADR-RES ovarian 82.3%

CCOC(=O)c1c(NCC(=O)Nc2cccc([N+](=O)[O-])c2)sc2c1CCCC2
inactive: SR leukemia 11.7%
active: SK-MEL-2 melanoma -43.2% | EKVX NSCLC -22.7% | SN12C renal -28.9% | UO-31 renal -17.7% | TK-10 renal -33.2% | ACHN renal -60.9% | CAKI-1 renal -20.2% | CCRF-CEM leukemia 8.8% | MOLT-4 leukemia 5.22% | RPMI-8226 leukemia -10.7% | OVCAR-8 ovarian -18.2% | OVCAR-5 ovarian -45.6% | SK-OV-3 ovarian -67.3% | IGROV1 ovarian -19.6% | OVCAR-3 ovarian -39.7% | HS 578T breast -14.8% | NCI/ADR-RES ovarian -36.7%

CCOC(=O)c1c(NC(=O)c2ccc(F)cc2F)sc2c1CCC(=O)C2
inactive: SK-MEL-2 melanoma 98.3% | EKVX NSCLC 97.7% | SN12C renal 99% | UO-31 renal 83.8% | TK-10 renal 124% | ACHN renal 95.6% | CAKI-1 renal 80.1% | CCRF-CEM leukemia 98.2% | MOLT-4 leukemia 95.8% | SR leukemia 88% | RPMI-8226 leukemia 106% | OVCAR-8 ovarian 96.9% | OVCAR-5 ovarian 104% | OVCAR-4 ovarian 102% | SK-OV-3 ovarian 104% | IGROV1 ovarian 100% | HS 578T breast 103% | NCI/ADR-RES ovarian 96.8%

C#CCOc1ccc(C(Nc2ccc(OC)cc2)c2nnnn2C2CCCCC2)cc1 (stereo not drawn)
inactive: SK-MEL-2 melanoma 104% | EKVX NSCLC 87.4% | SN12C renal 96.5% | UO-31 renal 80.4% | TK-10 renal 112% | ACHN renal 97.3% | CAKI-1 renal 76.5% | MOLT-4 leukemia 91.4% | SR leukemia 95.6% | OVCAR-8 ovarian 95.2% | OVCAR-5 ovarian 102% | OVCAR-4 ovarian 103% | SK-OV-3 ovarian 118% | IGROV1 ovarian 91.6% | OVCAR-3 ovarian 112% | HS 578T breast 95.2% | NCI/ADR-RES ovarian 88.1%

CCOC(=O)c1c(NCC(=O)Nc2cccc(Cl)c2)sc2c1CCCC2
inactive: SK-MEL-2 melanoma 93.5% | EKVX NSCLC 89.9% | SN12C renal 73% | UO-31 renal 76.4% | TK-10 renal 146% | ACHN renal 88.7% | CAKI-1 renal 68.4% | CCRF-CEM leukemia 58% | MOLT-4 leukemia 47.2% | SR leukemia 69.4% | RPMI-8226 leukemia 78.6% | OVCAR-8 ovarian 87.7% | OVCAR-5 ovarian 94.5% | OVCAR-4 ovarian 80.3% | IGROV1 ovarian 50.6% | OVCAR-3 ovarian 82.8% | HS 578T breast 77.4% | NCI/ADR-RES ovarian 81.6%

O=C(Nc1ccccc1)Nc1nc2ccc([N+](=O)[O-])cc2s1
inactive: CCRF-CEM leukemia 14.7% | MOLT-4 leukemia 11.6% | OVCAR-8 ovarian 12.1% | OVCAR-5 ovarian 12.1% | IGROV1 ovarian 19.7%
active: SK-MEL-2 melanoma -10.8% | EKVX NSCLC 8.64% | SN12C renal 2.88% | UO-31 renal 8.95% | TK-10 renal 5.92% | ACHN renal 3.7% | CAKI-1 renal 3.46% | OVCAR-4 ovarian -4.54% | SK-OV-3 ovarian -7.62% | OVCAR-3 ovarian 4.1% | HS 578T breast 5.92% | NCI/ADR-RES ovarian 2.34%

CCN1C(=O)N(CC)C2SC(N/N=C/C=C/c3ccccc3OC)=NC21 (stereo not drawn)
active: OVCAR-3 ovarian -39.6%
inactive: SK-MEL-2 melanoma 51.5% | EKVX NSCLC 46.8% | SN12C renal 28.6% | UO-31 renal 40.2% | TK-10 renal 52.1% | ACHN renal 29.9% | CAKI-1 renal 46.7% | CCRF-CEM leukemia 11.3% | MOLT-4 leukemia 16.9% | SR leukemia 27.5% | RPMI-8226 leukemia 14.3% | OVCAR-8 ovarian 22.3% | OVCAR-5 ovarian 37.7% | OVCAR-4 ovarian 68.6% | IGROV1 ovarian 21.4% | HS 578T breast 27.1% | NCI/ADR-RES ovarian 11.9%

CCOC(=O)C1=C(C)Nc2nc3ccccc3n2C1c1cccc(Br)c1 (stereo not drawn)
inactive: SK-MEL-2 melanoma 89.9% | EKVX NSCLC 80.2% | SN12C renal 95.1% | UO-31 renal 73.7% | TK-10 renal 113% | ACHN renal 88.9% | CAKI-1 renal 54.5% | MOLT-4 leukemia 69.3% | SR leukemia 25.4% | OVCAR-8 ovarian 96% | OVCAR-5 ovarian 97.1% | IGROV1 ovarian 77.4% | OVCAR-3 ovarian 40.3% | HS 578T breast 79.1% | NCI/ADR-RES ovarian 59%

O=C(COc1cccc2cccnc12)Nc1ccc(C(=O)/C=C/c2ccc(Cl)cc2)cc1
active: RPMI-8226 leukemia 7.02%
inactive: SK-MEL-2 melanoma 96.2% | EKVX NSCLC 80.9% | SN12C renal 86% | UO-31 renal 67.7% | TK-10 renal 104% | ACHN renal 94% | CAKI-1 renal 76.2% | CCRF-CEM leukemia 83.3% | MOLT-4 leukemia 67.7% | SR leukemia 61.1% | OVCAR-8 ovarian 94.4% | OVCAR-5 ovarian 105% | OVCAR-4 ovarian 92% | IGROV1 ovarian 88.8% | OVCAR-3 ovarian 100% | HS 578T breast 98.8% | NCI/ADR-RES ovarian 79.2%
